# Measured values from PubChem BioAssay (NCI).
# The panel holds about 83,000 compounds, 20% with a hit somewhere; the sample as a whole holds those more often.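 The test compound was applied at a single concentration to cells in 96-well plates for 48 hours, and percent growth was recorded.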 A number with no mark means an inactive call. Activity calls are given as the source filed them. Rule for the calls: active = growth percent below 10; inactive = the rest.
# Tested on: MDA-MB-468 breast
# Test: NCI-60 one-dose screen, 48 h (100 = growth as untreated, 0 = no growth, -100 = all killed)
# Settings: 10 µM unless noted
row,SMILES,growth
1,CCCCN(CCC)CCCCCCCCCCN1CCCc2ccccc21,65.6%
2,CCN1CCN(CC(=O)Nc2nc3ccc(NCc4ccc(F)cc4)cc3s2)CC1,86.1%
3,CC1=C/C(=N\N=C2/C=C(C)CC(C)(C)C2)CC(C)(C)C1,98.5%
4,CN1CCN(CCOc2ccc(-c3cnc4c(-c5cccc(F)c5F)cnn4c3)cc2)CC1,94.8%
5,O=C(O)CNS(=O)(=O)c1ccc(Oc2ccc(S(=O)(=O)NCC(=O)O)cc2)cc1,107%
6,Cc1ccc(/C(C#N)=C/c2ccc3c(c2)OCO3)cc1,43.9%
7,COc1ccc(/C(N)=N/C(N)=N/c2nc3ccccc3s2)cc1,24.3%
8,CCOC(=O)c1nn(C2CCCCO2)c2ccc(NC(=O)CN3CCCC3)cc12 (stereo not given),111%
9,COc1ccc(/C=C(\C#N)n2nnc3cc(Cl)ccc32)cc1,18.5%
10,Cc1ccccc1NC(=O)N/C(N)=N/c1nc(-c2cccc([N+](=O)[O-])c2)cs1,6.27% (active)
11,CO[C@H]1/C=C/O[C@@]2(C)Oc3c(C)c(O)c4c(O)c(c(/C=N/N5CCN(C)CC5)c(O)c4c3C2=O)NC(=O)/C(C)=C\C=C\C(C)[C@H](O)[C@@H](C)[C@@H](O)[C@@H](C)[C@@H](OC(C)=O)[C@@H]1C (stereo not given in full),92.2%
12,Cc1ccc(N=Nc2c(N)nc(N)[nH]c2=O)cc1C,84.5%
13,Fc1cccc(F)c1C#Cc1ccc2cccnc2c1,36.5%
14,Cc1cc(C#Cc2ccccc2)ccc1-n1c(/C=C/c2ccc(F)cc2)nc2ccccc2c1=O,49.3%
15,CCC(=O)c1c(C)[nH]c(C)c1C,54.4%
16,COc1ccc(/C(=C2\O[C@@H]([C@H]3COC(C)(C)O3)[C@H]3OC(C)(C)O[C@@H]23)c2cc(OC)c(OC)c(OC)c2)cc1O,96.4%
17,CCN(CC)CCO/N=C1\CC(c2ccc(OC)c(OC)c2)Oc2ccccc21 (stereo not given),80.1%
18,CC(=O)ON1CCCC(P(=O)(OCOC(=O)C(C)(C)C)OCOC(=O)C(C)(C)C)C1=O (stereo not given),-21.2% (active)
19,Cc1ccc(S(=O)(=O)Oc2ccc3sc4c(CO)ccc(NCCN(C)C)c4c(=O)c3c2)cc1,-75.1% [100 µM] (active)
20,CCOC(=O)NNC(=S)Nc1ccccc1,97.7%
21,COc1cc(C)c(Cl)cc1C1=NN(c2ccc(S(N)(=O)=O)cc2)C(/C=C/c2ccccc2)C1 (stereo not given),41.2%
22,COC(=O)CCC1=C(C)/C(=C/c2[nH]c(-c3ccc[nH]3)cc2OC)N=C1C,45.2%
23,N#C/C(=N\Nc1ccccc1)C(=O)Nc1cc(-c2ccccc2)nn1-c1ccccc1,-3.2% (active)
24,Cn1c(=O)c2[nH]c(C(O)c3ccc(Cl)cc3)nc2n(C)c1=O (stereo not given),96.7%
25,CN(C)CC(=O)c1ccc2cc(Br)c3ccccc3c2c1,72.1%
26,CCC1(c2ccccc2)Oc2ccccc2-n2c(C#N)c3ccccc3c2C1=O (stereo not given),104%
27,C=CCCCC(=O)CCC(=O)OCC1O[C@@H](O[C@@H]2C(O)[C@@H](OC(C)=O)C(C)O[C@H]2O[C@H](CC=C)CCCCC)C(O)[C@@H](OC(=O)/C(C)=C/C)[C@@H]1OC(=O)/C=C/c1ccccc1 (stereo not given in full),-23.6% (active)
28,O=c1nc(NO)[nH]c(=O)n1Cc1ccccc1,107%
29,CC(=O)N1c2ccccc2NC2=C(C(=O)N(C)C2(C)C)C1C (stereo not given),19.2%
30,CN1C(=O)CCC(N2C(=O)c3cccc(NCCOCCOCCNC(=O)c4cc5c(o4)C(=O)c4ccccc4C5=O)c3C2=O)C1=O (stereo not given),-28.3% (active)
